Experimental data reported in the supplement of paper PMC3334620.
In all, about 33,000 sequences were measured (“E-score (-0.5 to 0.5)”: median about -0.035, highest 2% from about 0.34 on). What follows is part of a selection rich in the highest values, with near analogues and random picks from the rest.

target: T1, Mot3 (UniProt P54785); assay: PBM E-score (8-mer binding enrichment) (E-score (-0.5 to 0.5)); higher = stronger / more preferred TF binding; details: protein concentration: 200 nM; construct: GST-full length
T1 sequence: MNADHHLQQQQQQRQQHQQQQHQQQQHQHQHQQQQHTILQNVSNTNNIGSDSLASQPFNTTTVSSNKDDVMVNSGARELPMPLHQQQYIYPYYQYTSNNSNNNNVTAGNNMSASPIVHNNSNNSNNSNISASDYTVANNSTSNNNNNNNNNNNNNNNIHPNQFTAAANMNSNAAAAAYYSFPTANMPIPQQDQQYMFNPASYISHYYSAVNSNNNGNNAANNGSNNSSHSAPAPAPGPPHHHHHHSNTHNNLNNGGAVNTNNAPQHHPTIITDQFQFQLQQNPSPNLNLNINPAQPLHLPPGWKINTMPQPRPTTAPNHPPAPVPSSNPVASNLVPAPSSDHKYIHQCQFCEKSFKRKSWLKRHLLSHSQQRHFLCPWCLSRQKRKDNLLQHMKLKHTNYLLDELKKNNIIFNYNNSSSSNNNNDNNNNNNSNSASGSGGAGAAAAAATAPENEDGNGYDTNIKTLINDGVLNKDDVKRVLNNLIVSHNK
Method: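 Universal 'all 10-mer' protein binding microarrays (Agilent AMADID 015681) probed with GST-tagged S. cerevisiae TFs (full-length or DBD) made by in vitro transcription/translation (PURExpress), about 100-200 nM. Bound TF was detected with fluorescent anti-GST. Each ungapped 8-mer (which stands for itself and its reverse complement) is scored by the PBM enrichment score (E-score), a modified Wilcoxon-Mann-Whitney statistic from -0.5 to +0.5, computed with the Universal PBM Analysis Suite. Scale: above 0.35 generally sequence-specific binding.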

| Sequence | PBM E-score |
| --- | --- |
| CTATACAC | 0.254 |
| GACTAAAC | 0.0174 |
| AATAACAG | 0.254 |
| AGGCACAG | 0.491 |
| AATTGCGC | 0.0861 |
| GTTTCATA | -0.0759 |
| ATGCCTTG | 0.267 |
| GTCGAACA | 0.0718 |
| CGATGGGA | -0.272 |
| TCATGTCA | 0.283 |
| ATACATCC | 0.201 |
| ATGTAATG | 0.395 |
| ATTACAGG | 0.359 |
| GGAAGGCA | 0.482 |
| AGCCATAC | -0.163 |
| ACCTACAC | 0.258 |
| TCGCGTAA | 0.374 |
| CATACGCG | 0.155 |
| GCCTGTTA | 0.35 |
| ACAAAGCA | 0.168 |
| ATACCTTA | -0.0699 |
| TGTCTCAA | -0.078 |
| CATAGGCG | 0.0696 |
| GGGGCACA | -0.202 |
| CCAGGCGC | -0.00734 |

| Sequence | PBM E-score |
| --- | --- |
| GTCCGGAA | -0.0613 |
| AAGCGAGT | -0.0166 |
| CTCAGGGA | -0.251 |
| CATATGTA | 0.318 |
| AATTACCA | 0.174 |
| TATCAATA | 0.134 |
| GTGTAAAC | 0.387 |
| CTGCCTGA | 0.223 |
| ACCATTAC | 0.168 |
| GCCTGTAA | 0.391 |
| ACAGCCGT | -0.24 |
| TCCAGGGA | -0.212 |
| GGTAGGAC | -0.172 |
| CAGGCAAC | 0.489 |
| AAAGGATA | -0.0444 |
| CGTGTTGC | 0.242 |
| CTTCACGC | 0.151 |
| CGGCCTGC | -0.212 |
| AGTTTACC | 0.0908 |
| CGTACCAC | -0.0328 |
| GTACACAA | 0.323 |
| GAAGGTGC | 0.136 |
| AGGGAAAT | -0.0244 |
| AGGCACTC | 0.481 |
| ACGCACTG | 0.00111 |

| Sequence | PBM E-score |
| --- | --- |
| CGTTGAGA | -0.183 |
| ACATTACT | 0.218 |
| AGCGCTAG | -0.115 |
| GACAGAAA | 0.0469 |
| ATGTAGGC | 0.361 |
| GGGTACCA | -0.0217 |
| GCTAGGCA | 0.446 |
| CATTACAG | 0.287 |
| ACATTAGT | 0.187 |
| CCAAGGCC | -0.14 |
| GACACGAA | 0.145 |
| ACCAAGCA | -0.0877 |
| ACTTGTTC | 0.162 |
| AGAGAGGA | -0.246 |
| CGCCACTA | -0.196 |
| AGTGTGTA | 0.247 |
| ATGCAAAT | 0.146 |
| CCCATGGA | -0.187 |
| CTAGTTTC | -0.178 |
| TACAGGCA | 0.484 |
| CTCAGCAG | -0.113 |
| AGGAACGA | 0.44 |
| GTGTGCAA | 0.128 |
| CGCCTTAA | 0.323 |
| GTGTACAA | 0.325 |

| Sequence | PBM E-score |
| --- | --- |
| TGCCTTAA | 0.471 |
| ATTCACTA | 0.124 |
| CTACCTAC | 0.188 |
| CATGCATG | 0.0529 |
| AAGGTTAC | 0.0496 |
| ACGAACCT | -0.0403 |
| CAGCAACC | -0.184 |
| ACGTAATC | 0.29 |
| CACTGGTA | -0.00383 |
| AGCCTGAT | 0.183 |
| GAGGCACA | 0.47 |
| AGAAACGA | 0.0178 |
| ATAGGGAA | 0.00264 |
| CCAGGAAA | 0.324 |
| AACACGTT | 0.365 |
| AAAATACA | 0.298 |
| GTTGTGTA | 0.373 |
| CGCTGGTC | -0.275 |
| CCCTGTTA | 0.12 |
| ATGAGGCC | -0.174 |
| AATGTTAA | 0.279 |
| CAGCACTA | -0.113 |
| AGCCTAAA | 0.178 |
| ATACCTGA | 0.0776 |
| CTCGTCGA | -0.0922 |

| Sequence | PBM E-score |
| --- | --- |
| AGGTAAAT | 0.318 |
| AGCTATAA | -0.0249 |
| ACAACGGC | -0.0371 |
| CAGGCATC | 0.402 |
| AGCAGGTC | -0.0131 |
| AATGAGCT | -0.0919 |
| AACCTGAG | -0.0479 |
| ACCTTGCT | -0.0444 |
| AAGGCATT | 0.362 |
| CGCACGTA | 0.154 |
| GACCTGAA | -0.107 |
| AGGGGTGG | -0.248 |
| ACACAACA | 0.307 |
| AGGAACCG | 0.442 |
| ATGGGCAC | 0.333 |
| AAGTTTAA | 0.068 |
| ACCTGCTC | 0.166 |
| ACATGCGC | 0.251 |
| CGAACTAA | 0.031 |
| AAAGTGGG | -0.0287 |
| GTGTACAC | 0.344 |
| AAAGGTAG | -0.135 |
| CAGCCAGA | -0.3 |
| GGCTCTGA | 0.00444 |
| ACAACGAT | 0.155 |

| Sequence | PBM E-score |
| --- | --- |
| ATAACATA | 0.344 |
| ATGCAGGA | 0.0312 |
| AATGTAAG | 0.201 |
| CAGCTCTA | -0.168 |
| AGAAGGCG | 0.27 |
| AATAGGTC | 0.0378 |
| CCTACCTA | 0.156 |
| CATAGGCA | 0.476 |
| CTACACAA | 0.29 |
| AGAAGAGA | -0.102 |
| AGTACACG | 0.357 |
| AGAAAAGC | -0.171 |
| TGTAGGAA | 0.406 |
| AGTGGGAT | -0.0984 |
| CCGAATTC | -0.242 |
| GGGTAAAA | 0.112 |
| ACACCGGA | 0.0203 |
| ATTAGGCA | 0.472 |
| CGCACCTC | -0.0771 |
| GTGTGTAA | 0.394 |
| AAGGCGCA | 0.336 |
| AGTACATA | 0.362 |
| AGTTTACG | 0.188 |
| CCATGTAC | 0.327 |
| GCTGGATA | 0.0442 |

| Sequence | PBM E-score |
| --- | --- |
| ACGATCTC | -0.198 |
| GTCATGGA | -0.179 |
| AGGAAAGC | 0.405 |
| ATTACACA | 0.438 |
| AAGTACAT | 0.265 |
| CTGCCTTC | 0.2 |
| AGAGCCTG | 0.341 |
| CACATGTA | 0.344 |
| CCGTAATA | 0.121 |
| CCCTTGCG | -0.214 |
| ACAGGCCT | 0.00325 |
| GGCACGCC | 0.237 |
| GTCTCATA | -0.0702 |
| CTGCCTTA | 0.059 |
| GACAGGCA | 0.483 |
| TGGAAGAA | 0.00562 |
| ATCCTAAA | -0.0533 |
| CGAGCGCC | -0.0813 |
| CTGTGTAC | 0.294 |
| GGCACGAC | 0.36 |
| CACCAGAG | -0.0278 |
| AATTACAC | 0.402 |
